Hit rate of the full screen: of about 31,000 sequences, about 1,400 (4.5%) were called active.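 The calls were made as follows: active = median seed-adjusted z-score above 1 or below -1; inactive = the rest.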 The sample as a whole holds a higher share of actives than the screen did.

Experimental findings from PubChem BioAssay AID1347426 (Functional Genomics Laboratory (NCATS/FGL), 2020) are described below.

This experiment in a line: Novel Modifiers of Survival Motor Neuron (SMN) Protein: Gene Identification via Genome-wide siRNA Screen.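 Also: luminescence tracks full-length SMN protein made from the SMN2 reporter.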 The settings on record: HEK293T SMN2-luciferase reporter, siRNA knockdown, 72 h; actives lie on both sides. The method, boiled down: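 siRNA screen, 10418 genes ×3 siRNAs; 1 pmol/well, lipid reverse transfection into HEK293T SMN2-luc reporter line. 72 h, 37 °C, 5% CO2; ONE-Glo readout. Data: neg-ctrl normalized, log10, MAD; hit = MAD >1.0 or < -1.0.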
GUGCGAAAGAGAAUCUUAATT against SPIRE1: the median seed-adjusted z-score was 0.336 (inactive).

GCGUGGAACCGGACAUCAATT against TPSD1: the median seed-adjusted z-score was 0.0848 (inactive).

Take GCACACUUGAGUUUGUGUATT against HES6: the median seed-adjusted z-score was 0.71 (inactive).

With CAGGUAUGGUGAACCGUGATT against YES1, the median seed-adjusted z-score is -0.508 (inactive).

Regarding GACUGGGUCUGGUAAAACATT against DHX15, the median seed-adjusted z-score was 1.36 (active).

As to CAUGUUAAUUGUUAAGGAUTT against WFDC8, the median seed-adjusted z-score was 0.0427 (inactive).

For GCCCAUAUUUCAUCGUGUATT against NPY, the median seed-adjusted z-score was -0.0606 (inactive).

Consider CCCUCGGGAUCACACUUAUTT against MFSD1, for which the median seed-adjusted z-score was -0.0833 (inactive).

As to GGAAAGAACUACCUCCUGATT against TREH, the median seed-adjusted z-score was 0.396 (inactive).

In the case of GGUCAUGCAGGGUUGGAAATT against ALDH1B1, the median seed-adjusted z-score was 0.105 (inactive).

CUGUUGCACUUCACAUUUUTT against TRIP13: the median seed-adjusted z-score was 1 (active).

GACCUUAUAUGUGCAAGGATT against ZNF8: the median seed-adjusted z-score is 0.97 (inactive).

For the sequence GGAAGAAAGUAUAAUAGAATT against MAFG, the median seed-adjusted z-score is 0 (inactive).

On to CUAGCAACAUGGACAUAUUTT against STS, for which the median seed-adjusted z-score was -0.392 (inactive).

Consider GGACGACCACGGCUACAUUTT against CRYAA, for which the median seed-adjusted z-score was -1.03 (active).

As to GCUUUGGAAGAAUACGUUATT against NR2F2, the median seed-adjusted z-score is 0.129 (inactive).

Consider CGCAUCCAAGAGUACCUUUTT against ZNF229, for which the median seed-adjusted z-score is -0.497 (inactive).

For the sequence UAGGGAAGCUGAAAGUGCATT against OXER1, the median seed-adjusted z-score was -0.471 (inactive).

As to CACUUUAGAUGAUAUCAGATT against PPP3CA, the median seed-adjusted z-score was 0.74 (inactive).

As for CACCGUCUGAGAUAAUAGATT against LST-3TM12, the median seed-adjusted z-score was -0.109 (inactive).

With GCCCUAAAGGAGAAAGUCATT against MAT2A, the median seed-adjusted z-score is -1.9 (active).

With GGACAUUUGCAUACUCCUATT against PPP1R14D, the median seed-adjusted z-score was 0 (inactive).

For GCAGAUCUCAUGUCCUCUATT against FPGS, the median seed-adjusted z-score is -0.853 (inactive).

GCCCUGAAGAUAUCGUGAATT against PARVG: the median seed-adjusted z-score is 0.321 (inactive).

As for GGUUAUCAAUGACGAGCAATT against EP400, the median seed-adjusted z-score was 1.83 (active).

In the case of CAUCAAAUAUGACAACUUUTT against GALNTL4, the median seed-adjusted z-score was 0 (inactive).

With GCAUAAAUGAAAUCUCGGATT against ZMYND8, the median seed-adjusted z-score is -0.065 (inactive).

As for GACUCCCAUUUGAGACUUUTT against ZMAT1, the median seed-adjusted z-score was -0.123 (inactive).

For AGCCCUCUUCUGACACUAATT against SERPINH1, the median seed-adjusted z-score was 0.186 (inactive).

Regarding GCAUGGGAAUCAUUGUGCUTT against PPIL1, the median seed-adjusted z-score is 0.166 (inactive).

For GCAACUACGUGACUCGCUATT against SMUG1, the median seed-adjusted z-score was -1.38 (active).

With GUGUGGACUUGGAACAAUATT against THUMPD2, the median seed-adjusted z-score was -0.129 (inactive).

Take GUCUUUCAGGUGUACCCAUTT against GATA1: the median seed-adjusted z-score is 0.371 (inactive).

Take ACACCUACAUGAUGACGCATT against EVX2: the median seed-adjusted z-score was 0.181 (inactive).

In the case of AAAUCACACCAAACACUUATT against STX11, the median seed-adjusted z-score was -0.518 (inactive).

As to CCCUACAUGUGAACAACGATT against PRPF8, the median seed-adjusted z-score was -1.54 (active).

As to GCAUCAUCCAGAGACUGCATT against CCL19, the median seed-adjusted z-score was 0.0364 (inactive).

For UCCUCAACGUGUGCGAUGATT against KCNG1, the median seed-adjusted z-score is -0.00995 (inactive).

Consider CCGCGAAGAUGUUAGCAUUTT against PRSS12, for which the median seed-adjusted z-score was 0.119 (inactive).

Take GCAUGUUAUUGAAUUAUCATT against TM9SF2: the median seed-adjusted z-score is 1.09 (active).

For the sequence GUUUGUGACUGUAACCAUUTT against CTBP1, the median seed-adjusted z-score is 0.105 (inactive).

Take CCAGAUAUGGUAUCCCAAUTT against ZNF227: the median seed-adjusted z-score was 0.0194 (inactive).

For the sequence GGACGUACAGUGGUGGUAATT against ABCA3, the median seed-adjusted z-score was -0.363 (inactive).

CAAAGUAUCGGGUCAUCUATT against DMRTA1: the median seed-adjusted z-score is -0.162 (inactive).

Take GCUGAGCUCAGUAACCACATT against LCAT: the median seed-adjusted z-score was 0.526 (inactive).

As to ACUUUGCUCCUACUAUUCATT against NEGR1, the median seed-adjusted z-score was 0.194 (inactive).

As for CCCUGUCUGUGAAGCAUGATT against TXNDC2, the median seed-adjusted z-score was -1.29 (active).

With GCACCUUUGUGACCUAUGATT against KIF9, the median seed-adjusted z-score was 0 (inactive).

Regarding AGGCCCUAGUGCUCAGAUATT against MMS19, the median seed-adjusted z-score is 0.0142 (inactive).

For the sequence GGAUCAAGACGUGAACGAUTT against CPSF6, the median seed-adjusted z-score is -2.38 (active).

For the sequence GCUGUAAACAGUCAUCAGATT against ZNF180, the median seed-adjusted z-score was 0 (inactive).

Consider GGCCUUAGAUGAGUCCCUATT against PABPN1, for which the median seed-adjusted z-score is -0.757 (inactive).

For the sequence GGCUGUACUUCGUCAUGGATT against PRKCA, the median seed-adjusted z-score is -0.249 (inactive).

As for GGGCUGUUGUAAUAGUGGATT against SFPQ, the median seed-adjusted z-score is -1.15 (active).

Consider GAUACGAAAUGGUGUUAAATT against POLG2, for which the median seed-adjusted z-score is 0 (inactive).

As for GACCUACUCUAGUGACAGATT against TRERF1, the median seed-adjusted z-score is -0.0952 (inactive).

With GGUUGUUGCUGAUAGAGAATT against DPH5, the median seed-adjusted z-score is 0 (inactive).

Turning to GAGCGAGACAUAAAAUAUUTT against ZNF257, the median seed-adjusted z-score was 0.306 (inactive).

As to CAUCAACUAUAUCACAGUATT against ATP13A5, the median seed-adjusted z-score was 0.241 (inactive).

Take GCAUCAUCUCAGCACCAGATT against SLC5A12: the median seed-adjusted z-score is 0.279 (inactive).

ACAAGAUGACCAACACUAATT against ARHGAP1: the median seed-adjusted z-score is -1.14 (active).

GCAAGAUAACAAUUGAUAUTT against ANKRD30A: the median seed-adjusted z-score is 0.259 (inactive).

Turning to CAUCUUGAAGUCUUAUUAATT against MYOCD, the median seed-adjusted z-score is -0.121 (inactive).

Take GAGAAAUGCUUGGAGUCCATT against FKBPL: the median seed-adjusted z-score was -1.11 (active).

As to CCAUCCUUCAGGCGAAUUATT against ACTR8, the median seed-adjusted z-score is -0.366 (inactive).

Consider GGCCGGUGUUUGACGACAATT against STK32C, for which the median seed-adjusted z-score was -0.311 (inactive).

As for CAGUUCAUGUGGAUCAUCATT against GABARAPL2, the median seed-adjusted z-score was 0.528 (inactive).

With CAGCUACGGAAGAACCUGATT against PHF21A, the median seed-adjusted z-score is 0.179 (inactive).

On to GAUCGUUUCCUAUACAGUATT against ESPL1, for which the median seed-adjusted z-score is 0.871 (inactive).

On to GGAUUUGCCGAAUUAACAATT against RELB, for which the median seed-adjusted z-score is 1.16 (active).

Take CCAGCAAUGAGAAAAAUCUTT against HOXA2: the median seed-adjusted z-score is 0.335 (inactive).

As for AGUUAGGCACAGUCAGACATT against POLD4, the median seed-adjusted z-score is 0.225 (inactive).

Take CGACACUUUCUAUCGACAATT against UBA3: the median seed-adjusted z-score was 0.605 (inactive).

As to GGAUCUACUCGGCACUCUATT against ZBTB20, the median seed-adjusted z-score was -0.521 (inactive).

Consider CGGAUGUUCUUUACACUAUTT against HNRNPL, for which the median seed-adjusted z-score was 1.04 (active).

With GGCUAAGAAUGACCAUUAUTT against NPR2, the median seed-adjusted z-score was 0.0712 (inactive).

As to GCUGGAAAAGGUUAACGAATT against PKNOX1, the median seed-adjusted z-score was 0.68 (inactive).

With GGACGACUCUGAUCUGGAUTT against DYNC1I1, the median seed-adjusted z-score was -0.716 (inactive).

As to GGAAUUCGAUGGGAACUUUTT against CACHD1, the median seed-adjusted z-score was 0.119 (inactive).

Take CUGUUGAGGUUGUUAUUGATT against GABPA: the median seed-adjusted z-score was 1.43 (active).

CAUUCACUUUGACACCAUATT against HSD17B7: the median seed-adjusted z-score was 0.0836 (inactive).

Regarding ACUGGGCUCUCUUUACCUATT against DBNL, the median seed-adjusted z-score was 0.398 (inactive).

On to GAAACUGGACAGUAAGAAATT against HDAC4, for which the median seed-adjusted z-score is -0.0988 (inactive).

Regarding GGCACAAUUUCAACUCCAUTT against GPR35, the median seed-adjusted z-score is -1.46 (active).

On to GGAAGAAAUUAGCUAAAAATT against MKI67IP, for which the median seed-adjusted z-score is 0.426 (inactive).

For the sequence CUAUGUGAUUGAUCAAGGATT against PRKAR1A, the median seed-adjusted z-score was 0.428 (inactive).

For the sequence GCAAGAAACUCCACCCUUUTT against RGS3, the median seed-adjusted z-score was 0.065 (inactive).

As to CGCUGAUACUAACAAUUGATT against AOX1, the median seed-adjusted z-score was -0.0717 (inactive).

Consider GAACUGCAAAGACCUGUUUTT against SSU72, for which the median seed-adjusted z-score is -1.64 (active).

For GGAAGUCUCUUGUCUGCAATT against RNASEL, the median seed-adjusted z-score was 0 (inactive).

With GAGUUAGGGAAAAAGCGUATT against ANK3, the median seed-adjusted z-score is 0.0252 (inactive).

For the sequence GGAGAUUCCAUAAGACAAUTT against ZNF114, the median seed-adjusted z-score is -0.303 (inactive).

As for AGUUCUUCCUAAUCCGAGATT against DOLPP1, the median seed-adjusted z-score was 0.00977 (inactive).

For GGAGCUUUGUCAAGAAGAUTT against FKBPL, the median seed-adjusted z-score was -1.11 (active).

Take GGUUGCUAUAUGUUCCGAATT against MLL: the median seed-adjusted z-score was 0.227 (inactive).

Regarding GGAUGAACCCAAUCCCAAUTT against UBE2A, the median seed-adjusted z-score was 0.306 (inactive).

Consider CCUUAGAUCUCGCGAAGAATT against DCT, for which the median seed-adjusted z-score was -0.184 (inactive).

Regarding CAUAGACUCUUACACCACATT against SC4MOL, the median seed-adjusted z-score is -0.0194 (inactive).

As for GGGUCUUCGUCAUGCUCUATT against GPR142, the median seed-adjusted z-score is -0.0636 (inactive).

As to CAACUGUUAUCAGAACGAUTT against ARFIP2, the median seed-adjusted z-score is 0.748 (inactive).

With UGCUCUACAUCAACCCUGATT against FSHR, the median seed-adjusted z-score was -0.462 (inactive).

As for GGUGCAAUCAGAUAACAUATT against PPAPDC1A, the median seed-adjusted z-score was 0.634 (inactive).

Regarding CCCUCGAGCAUGUUCCAAATT against PRPF6, the median seed-adjusted z-score was -1.06 (active).

With GGAAUUUACAUGGUCUAUUTT against PHF6, the median seed-adjusted z-score was -0.268 (inactive).

Take GGAAAAGUUCUGAAGACUATT against CPOX: the median seed-adjusted z-score was -0.135 (inactive).

For the sequence GGCGCACGCUUUUCUCUAATT against ACTR1A, the median seed-adjusted z-score was 1.28 (active).

Turning to CGACACCGGAUAAACCAAATT against HES1, the median seed-adjusted z-score is -0.262 (inactive).

Consider CAAUAGAUCAAGUUAUACATT against KPNA5, for which the median seed-adjusted z-score was -0.174 (inactive).
